Assay results as given in the supplement of paper PMC6555819.

What was measured:
Test in all cases: PBM binding z-score (relative to random genomic background probes); higher = stronger binding; sequences stand for … in GC…GCGATTGACAGCGTAGAATGAAGG
[1] = tested on: FXR:RXRa (NR concentration 270 nM, RXRa partner concentration 90 nM)
Method in brief: (§1)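 Binding buffer was PBS pH 7.4 with 2% milk, 0.02% Triton X-100, 1 mM DTT, 0.2 mg/mL BSA and 0.4 mg/ml salmon testes DNA. In it, ligand-free nuclear receptor dimers were incubated 1 h on custom Agilent 4×180K protein-binding microarrays carrying double-stranded probes. Antibodies against each partner (one per run) detected binding, and z-scores were calculated against random background probes after regression normalization of scanned fluorescence.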

[2] = tested on: LXRa:RXRa (NR concentration 270 nM, RXRa partner concentration 90 nM)
Method in brief: as §1

[3] = tested on: LXRa homodimer (NR concentration 270 nM)
Method in brief: as §1

[4] = tested on: LXRb:RXRa (NR concentration 270 nM, RXRa partner concentration 90 nM)
Method in brief: as §1

[5] = tested on: LXRb homodimer (NR concentration 270 nM)
Method in brief: as §1

[6] = tested on: PPARa:RXRa (NR concentration 270 nM, RXRa partner concentration 90 nM)
Method in brief: as §1

[7] = tested on: PPARg:RXRa (NR concentration 180 nM, RXRa partner concentration 90 nM)
Method in brief: as §1

[8] = tested on: PPARg:RXRa 270nM:90nM, anti-RXR (NR concentration 270 nM, RXRa partner concentration 90 nM)
Method in brief: as §1

[9] = tested on: PPARg:RXRa 30nM:10nM, anti-RXR (NR concentration 30 nM, RXRa partner concentration 10 nM)
Method in brief: as §1

[10] = tested on: PPARg:RXRa 90nM:30nM, anti-RXR (NR concentration 90 nM, RXRa partner concentration 30 nM)
Method in brief: as §1

[11] = tested on: PPARg:RXRa DBDmut IVT, anti-RXR (DBD mutation: RXRa K156A/R161A, NR concentration 270 nM, RXRa partner concentration 90 nM)
Method in brief: as §1

[12] = tested on: PPARg:RXRa IVT, anti-PPARg (NR concentration 270 nM, RXRa partner concentration 90 nM)
Method in brief: as §1

[13] = tested on: PPARg DBDmut:RXRa IVT, anti-PPARg (DBD mutation: PPARg1 K132A/R137A, NR concentration 270 nM, RXRa partner concentration 90 nM)
Method in brief: as §1

[14] = tested on: PPARg DBDmut IVT, anti-PPARg (DBD mutation: PPARg1 K132A/R137A, NR concentration 270 nM)
Method in brief: as §1

[15] = tested on: PPARg homodimer (NR concentration 180 nM)
Method in brief: as §1

[16] = tested on: PXR:RXRa (NR concentration 270 nM, RXRa partner concentration 90 nM)
Method in brief: as §1

[17] = tested on: PXR homodimer (NR concentration 270 nM)
Method in brief: as §1

[18] = tested on: RARa:RXR (NR concentration 270 nM, RXRa partner concentration 90 nM)
Method in brief: as §1

[19] = tested on: RARa homodimer (NR concentration 270 nM)
Method in brief: as §1

[20] = tested on: RARb:RXRa (NR concentration 270 nM, RXRa partner concentration 90 nM)
Method in brief: as §1

Sequence	PBM binding z-score [1]	PBM binding z-score [2]	PBM binding z-score [3]	PBM binding z-score [4]	PBM binding z-score [5]	PBM binding z-score [6]	PBM binding z-score [7]	PBM binding z-score [8]	PBM binding z-score [9]	PBM binding z-score [10]	PBM binding z-score [11]	PBM binding z-score [12]	PBM binding z-score [13]	PBM binding z-score [14]	PBM binding z-score [15]	PBM binding z-score [16]	PBM binding z-score [17]	PBM binding z-score [18]	PBM binding z-score [19]	PBM binding z-score [20]
TCTTGTAGATCAAGCAGGTTATGAAAGCCTGAGT	0.147	0.219	-0.495	0.124	-0.429	0.732	-0.162	1.27	2.34	1.89	1.29	0.311	0.244	0.263	-0.854	0.4	0.201	0.334	-0.519	0.176
GTACCAAGGTGACTAGGTCGTTGATGAGTAGGCG	0.348	0.174	-0.398	-0.125	-1.01	1.59	1.89	1.69	0.141	0.756	1.99	3.81	0.227	-0.333	0.145	0.12	-0.403	0.639	0.0203	1.55
GATACAGGGTCAGCTAGAGGCTAGAGTATGGAAA	4.9	2.5	-0.262	2.16	-0.533	4.51	3.64	3.06	0.467	1.89	0.581	2.17	-0.0888	-0.495	2.09	2.29	-0.0961	3.58	1.14	3.88
TCGAGTAGGTTCCCAATGGGGCATTCAGCTTTCT	-0.431	-0.384	-0.577	-0.1	-1.76	-0.101	-0.771	0.361	0.7	0.426	0.883	0.261	-1.28	-1.09	-0.805	-0.411	-1.24	-0.343	-1.9	-0.327
CCTCGGAGGACAGACGGTCAGAGCTGTCCGCTTT	-0.245	-0.454	-0.415	-1.1	-0.8	-0.791	-0.705	-1.01	-1.36	-0.797	-0.634	-0.745	-1.14	-1.66	-0.576	-0.726	-0.42	-0.842	-0.616	1.23
GCTTGTAGATCAAAGTTAAGAAAGACTAAGCTAA	-0.479	-0.533	-0.585	-0.487	-0.917	1.18	2.55	4.31	2.13	4.45	0.918	0.871	-0.419	0.433	-0.72	-0.462	-0.397	-0.522	-0.688	-0.479
AGTCATAGTTCATCTAGGTAACGTAAGATATGCT	2.22	2.66	1.11	1.59	0.357	2.84	2.87	3.22	1.32	2.47	0.73	2.74	1.12	0.57	1.23	2.03	1.24	1.78	0.89	3.26
TCTGCTAGGTCAGTTGGTCAGCTAGCGAGCTGCC	0.851	0.628	-0.728	0.453	0.185	1.25	0.0409	1.64	1.21	1.31	2.78	3.15	-0.34	-0.0427	-0.0101	0.114	-0.917	0.452	-1.22	3.38
AGAACGAGGGCACGATGAGTTGATAGCAGAGTAG	0.874	0.721	-0.147	0.286	-0.796	2.29	2.6	2.02	0.778	1.51	3.75	3.91	0.853	0.0308	0.364	1.17	0.453	1.01	-0.256	2.32
ATCTCTAGGTAATGATAGTTCAGTGAATGCAAAT	0.391	3.56	0.99	0.864	0.755	0.625	0.774	0.986	0.371	0.513	2.25	2.17	1.1	1.74	1.21	1.12	0.747	0.583	0.965	0.694
GGAACGAGAGCAAAGTTGATAGCATCTGTCGACG	-0.381	-0.564	-0.809	-0.767	-1.1	2.02	3.1	4.59	3.13	5.43	0.164	0.909	-1.31	-0.755	-0.156	-0.47	-0.418	-0.331	-1.16	-0.296
CGGACTAGGTCATCCAGGACAGTGAATACATTGA	3.64	2.45	0.39	1.81	-0.227	4.22	6.64	5.63	3.03	4.87	7.5	7.58	1.52	0.792	1.9	1.59	0.944	1.89	0.179	3.49
TCTAGCAGGTCAGAGGGTCACTCAAGAGGTACGG	4.13	3.26	0.192	2.87	-0.436	4.54	4.39	5.27	3.71	5.21	2.58	3.84	0.285	-0.567	3.57	3.55	-0.129	5.12	0.365	4.07
ATCTCTAGGTAAGACCCAGTTCAGTGAAGAACGC	0.43	0.778	0.612	0.599	0.872	0.54	0.457	0.208	0.196	0.526	2.24	1.79	0.676	0.699	0.695	0.9	1.45	0.59	0.821	0.371
CGTCCAAGGTCAATGCTAGGTCTGTGAAAGCATT	6.34	4.7	0.321	3.41	0.865	5.01	3.28	3.99	0.804	2.73	3.09	3.37	0.249	0.0297	2.17	3.74	0.712	3.88	0.767	5
